Giardia kill: Small Molecules that selectively kill Giardia lamblia: qHTS; Giardia lamblia trophozoite viability; AID 540267, 2011; activity change, % at 7.66 µM, hits read low; 0.15% of 340,000 active; in the data active means activity change below about -80%; inconclusive means between about -30% and that limit;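 further: parasites exposed to compound for two days anaerobically before the ATP read; on the % scale 0 is the no-effect control and ±100 the full control effect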
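Luminescent ATP signal served as the viability read-out, measured 15-30 min after adding ATP detection reagent to trophozoites that had been incubated with compounds for 48 hrs at 37 deg C anaerobically at 100 cells/well.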
TrxR1 substrate: qHTS Assay for Substrates of Mammalian Selenoprotein Thioredoxin Reductase 1 (TrxR1): qHTS. Potency, µM (top dose mostly 114 µM), for the others: at the highest dose activity change, negative = substrate turnover. 0.01% of 390,000 active. purified TrxR1 substrate turnover, NADPH consumption readout; further: potency means the concentration at half of the fitted maximal effect; on the % scale 0 is the no-effect control and ±100 the full control effect; nearly all actives have a fitted effect of over 50% in size
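Rat TrxR1, dispensed at 90 nM, was prereduced with 400 uM NADPH (final) for 5 min at ~22 deg C, then incubated with compound 15 min before 400 uM selenite. A first-read NADPH fluorescence drop versus no-compound background flagged substrates.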
IL-2 act: qHTS of IL-2 Activators | AID 652025, 2013 | activation, % (series mostly up to about 46 µM) | IL-2 activation reporter assay, cell-based qHTS; stimulated with anti-CD3/CD4/CD28 beads; in transgenic mouse T cells | 0.065% of 360,000 active; in the data active means activation above about 50%; inconclusive means mostly about 30% to 49%; further: 0% is about no effect
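Quantitative HTS in unstimulated transgenic mouse T cells, with memory T cells as non-tolerant control and PMA/ionomycin as tolerance-bypass control. Compound pretreatment lasted 60 minutes before 18 h bead stimulation; EGFP/DsRed fluorescence read.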
BRCA1 expr act: qHTS Assay to Identify Small Molecule Activators of BRCA1 Expression | MCF7-BRCA1-FFLuc reporter, luminescence, 48 h; response scale: scaled: vehicle 0%, 10 µM genistein 100% | Potency, µM (doses to about 46.1 µM), inactives show top-dose activation, hits mostly activators | 1.1% of 380,000 active | AID 624202, 2012; further: potency means the concentration at half of the fitted maximal effect; nearly all actives have a fitted effect of over 80% in size
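MCF7 cells carrying a BRCA1-firefly luciferase reporter (2000 cells/well, phenol-red free MEM) were attached for 2 h at 37 °C, then given compounds for 48 h. Luminescence was read 15 min after luciferase reagent; activity normalized to genistein (10 microM) and DMSO.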
mIDH1 inhibitor: qHTS for Inhibitors of mutant isocitrate dehydrogenase 1 (IDH1): qHTS; Potency, µM (doses to about 76.6 µM), without a hit: at the highest dose activity change, negative = inhibition, hits mostly inhibitors; Isocitrate dehydrogenase [NADP] cytoplasmic (Homo sapiens), O75874; IDH1-R132H enzyme, NADPH consumption, diaphorase/resazurin fluorescence; 0.093% of 390,000 active; further: potency means the concentration at half of the fitted maximal effect; on the % scale 0 is the no-effect control and ±100 the full control effect; nearly all actives have a fitted effect of over 65% in size
Target sequence (O75874 whole entry R132H, stated change not applied): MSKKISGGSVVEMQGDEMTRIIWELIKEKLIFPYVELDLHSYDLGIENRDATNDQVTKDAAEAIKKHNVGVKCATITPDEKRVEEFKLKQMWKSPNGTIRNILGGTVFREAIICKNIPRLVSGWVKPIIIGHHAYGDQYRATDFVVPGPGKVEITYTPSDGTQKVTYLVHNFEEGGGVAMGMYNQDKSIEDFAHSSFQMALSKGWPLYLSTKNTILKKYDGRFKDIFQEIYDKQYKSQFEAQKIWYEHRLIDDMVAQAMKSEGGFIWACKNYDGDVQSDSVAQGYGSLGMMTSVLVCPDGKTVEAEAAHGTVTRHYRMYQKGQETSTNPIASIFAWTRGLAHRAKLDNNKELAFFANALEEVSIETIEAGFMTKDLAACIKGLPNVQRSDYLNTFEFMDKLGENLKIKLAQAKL
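IDH1-R132H (0.5 ug/mL dispensed) in pH 7.5 Tris buffer was preincubated 30 min with compound, then given a substrate mix of 0.016 mM NADPH and 2 mM alpha-KG for 80 min at room temperature; remaining NADPH was read by diaphorase/resazurin fluorescence.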
TrxR1 inh: qHTS Assay for Inhibitors of Mammalian Selenoprotein Thioredoxin Reductase 1 (TrxR1): qHTS. recombinant rTrxR1, NADPH fluorescence consumption, selenite substrate. Potency, µM (top dose mostly 114 µM), inactives show top-dose activity change, negative = inhibition, usual class: inhibitors. 1% of 390,000 active. AID 588453, 2011; further: potency means the concentration at half of the fitted maximal effect; on the % scale 0 is the no-effect control and ±100 the full control effect; nearly all actives have a fitted effect of over 65% in size
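Rat TrxR1 (90 nM in the dispensed reagent) was pre-reduced with 400 uM NADPH for 5 min at room temperature, then incubated with compound for 15 min. After 400 uM selenite was added, NADPH fluorescence (Ex 340/Em 450 nm) was followed for 8 min.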
* marks the source's active call; other numbers are inactive results; ? = inconclusive; . = no result shown; [ ] = another dose, or the depositor's remark. Shown are actives, neighbours in structure and some others; about 2.2% of the full set was active somewhere. Unless noted, the call rests on the fitted dose curve; in most records, active means well fitted curve in the direction sought with a large enough effect; inconclusive means small, poorly fitted or top-dose-only effect, or another doubt; inactive means no such curve, though single readings can be large; an effect the other way counts as inactive or inconclusive.

SMILES	Giardia kill	TrxR1 substrate	IL-2 act	BRCA1 expr act	mIDH1 inhibitor	TrxR1 inh
O=C(Cc1ccc(Cl)cc1)Nc1ccccc1Sc1ccccc1	?	-10.2%	-4.3	-21.9%	0.9%	-12.3%
CC(C)(C)c1ccc(OCC(=O)N2CCCCCC2)c(Br)c1	4.3	4.2%[57.1 µM]	2.0	17.0%	1.3%	11.5%[57.1 µM]
COc1ccc(C(=O)NCCc2c[nH]c3ccccc23)cc1	-9.0	0.3%	-2.8	5.62µM*	0.5%	4.3%
COC(=O)C1=C(NC(=O)COc2ccc3ccccc3c2)CCS1	5.4	29.7%	-1.9	-11.0%	2.3%	79.4µM*
O=C(NCCc1ccccc1)c1cccc(Br)c1	-12.4	-3.4%	-4.4	12.6µM*	12.6%	13.9%
O=C(Nc1ccc(NC(=O)c2ccccc2F)cn1)c1ccco1	?	-3.1%[57.1 µM]	-0.3	?	5.2%	14.1µM*
O=S(=O)(NC(=S)NC1CCCCC1)c1ccc(Br)cc1	-18.0	13.5%	-0.2	-19.6%	-21.7%	2.82µM*
Cc1cccc(NC(=O)Cn2c(=O)n(CCC(=O)N3CCc4ccccc4C3)c(=O)c3ccccc32)c1	.	11.4%	.	6.8%	-6.0%	26.9%
COc1cccc(NC(=O)CN2CCN(C(=O)c3ccco3)CC2)c1	-11.4	9.3%	1.1	-7.4%	9.0%	70.8µM*
CN(C)/C=C(\C#N)C(=O)Nc1ccc(F)c(Cl)c1	-18.3	-5.0%	-0.6	7.94µM*	14.2%	10.9%
Cc1ccc(-c2ccc(CCC(=O)O)n2-c2ccc(C(=O)O)cc2)cc1	-3.0	9.6%[57.1 µM]	0.3	60.7%	-6.1%	?
O=c1c2ccccc2sn1-c1ccc(Cl)c(S(=O)(=O)N2CCOCC2)c1	-6.1	-5.6%	.	7.1%	.	22.3%
Cc1ccc(CNC(=O)Cn2ccc3ccccc3c2=O)o1	7.7	0.1%	0.3	-0.7%	2.7%	39.8µM*
COc1ccc(NC(=O)c2cc(=O)c3ccc(C)c(C)c3o2)cc1Cl	.	4.2%	.	.	13.9%	15.6%
CC(=O)c1ccc(NC(=O)CSc2ccc3nnc(CCNS(=O)(=O)c4ccc(C)cc4)n3n2)cc1	.	25.4%	.	.	8.1%	-12.5%
O=C(O)c1ccc(-c2nnc(-c3cccc(Br)c3)o2)cc1	-29.4	-6.7%	3.1	2.82µM*	1.8%	8.6%
Cc1cc(N/N=C/c2cccc(Cl)c2)nc(-n2nc(C)cc2C)n1	-4.2	-1.0%[57.1 µM]	0.0	-74.9%	0.5%	6.0%
Cc1ccc(-c2ccc(CCC(=O)O)n2-c2cccc(C(=O)O)c2)cc1	8.5	8.6%	0.2	7.08µM*	-9.1%	?
Cc1ccc(Nc2nc(CSc3nnc(-c4ccncc4)n3C)cs2)cc1	?	0.0%	0.8	?	0.3%	-2.1%
COc1cc(OC)c(OC)cc1/C=C1\Oc2cc(OS(C)(=O)=O)ccc2C1=O	14.0	-12.4%	-4.2	-45.6%	-4.1%	-20.3%
Cc1ccc(C(=O)NCC(c2ccco2)S(=O)(=O)c2ccc(Cl)cc2)cc1C (stereo not given)	.	?	.	.	-11.5%	?
COc1cccc(-c2nnc(NC(=O)c3cccs3)s2)c1	-1.1	21.9%	0.2	3.98µM*	-2.5%	21.4%
COc1ccccc1CNC(=O)C1CCN(S(=O)(=O)c2c(C)noc2/C=C/c2c(C)cc(C)cc2C)CC1	.	0.6%[57.1 µM]	.	.	11.6%	25.1%[57.1 µM]
O=C1CCCC2=C1C(c1ccc(Cl)cc1)N=C(Nc1nc3ccccc3o1)N2 (stereo not given)	4.7	31.7%	.	-6.8%	.	16.0%
CC(=O)Nc1ccc(SCC(Cc2ccccc2)N2CCN(CCc3ccccc3)CCC2=O)cc1 (stereo not given)	-14.6	-5.2%	.	.	.	27.1%
SMILES	Giardia kill	TrxR1 substrate	IL-2 act	BRCA1 expr act	mIDH1 inhibitor	TrxR1 inh
Cc1ccc(NC(=O)Nc2ccc(F)cc2)cc1Cl	2.0	1.8%[57.1 µM]	-0.5	2.82µM*	8.4%	15.4%[57.1 µM]
Cc1ccc(C)c(NC(=S)N2CCN(c3ccccn3)CC2)c1	-15.0	7.1%	-0.3	24.7%	-5.1%	29.3%
O=C(CCC1N=C2c3ccccc3N=C(SCc3ccc(F)cc3)N2C1=O)NCCc1ccccc1 (stereo not given)	.	20.4%[57.1 µM]	.	.	0.3%	-1.5%[57.1 µM]
O=C(NCCc1c[nH]c2ccccc12)c1ccc(F)cc1F	-9.5	-1.9%	0.7	3.98µM*	-0.8%	-2.3%
CCC(=O)NC(c1ccc(C)cc1)c1ccc2cccnc2c1O (stereo not given)	11.8	-2.3%	-2.3	-61.4%	-10.8%	9.8%
Brc1ccc(-c2noc(CCc3ccccc3)n2)cc1	0.9	3.4%	0.0	52.6%	-2.0%	8.7%
CC1(C)Cc2c(c(-c3ccco3)nc3sc4c(NCCCO)ncnc4c23)CO1	-8.4	22.6%	-0.2	-38.5%	1.3%	7.94µM*
Oc1c(C(c2ccccn2)N2CCCCC2)cc(Cl)c2cccnc12 (stereo not given)	3.3	-1.7%	-2.2	-15.9%	9.3%	?
COC(=O)c1ccc(OC)c(Cn2c(=O)n(-c3cccc(Cl)c3)c(=O)c3c4c(sc32)CN(C(C)=O)CC4)c1	.	7.9%	.	9.1%	-7.7%	7.7%
CSc1ccc(-c2nc3cccc(C)n3c2Nc2ccc3c(c2)OCO3)cc1	.	47.6%	.	.	0.0%	42.6%
CN1CCN(C(c2ccc(Cl)cc2)c2cc(Cl)c3cccnc3c2O)CC1 (stereo not given)	11.1	2.5%	-4.3	-44.5%	-13.1%	6.31µM*
Cc1ccc(-n2ncc(C(=O)NC3CCCC3)c2C2CCN(C(=O)OC(C)(C)C)CC2)c(C)c1	.	-5.3%	.	.	-19.8%	11.8%
CCCCNC(=O)c1ccc2nc(-c3cccs3)c(-c3cccs3)nc2c1	-2.4	12.9%	.	-1.7%	.	10.2%
C=CC(=O)c1ccc(CCCCCC)cc1	.	16.8%[57.1 µM]	.	.	.	12.6µM*
CC(=NNC(=S)N1CCC1)c1ccccn1	0.9	-4.7%	-0.6	?	3.5%	7.08µM*
COc1cccc(-c2csc(-c3c(N)c(C(=O)c4ccccc4)n4ccccc34)n2)c1	.	-3.8%	.	.	.	9.1%
O=C(CCNS(=O)(=O)c1ccc(Br)cc1)NC1CCCCC1	5.1	0.9%	-1.5	-4.2%	-6.9%	2.1%

High-throughput results from PubChem BioAssay.
